From PubChem BioAssay AID686978 (National Center for Advancing Translational Sciences (NCATS), 2013)
The whole screen tested about 420,000 compounds, of which about 64,000 (15%) were called active. Inconclusive results (about 27%) are left out. A selection follows. Values without a mark were called inactive. The call rests on the fitted dose curve; in most records, active means well fitted inhibition curve with a large enough effect; inconclusive means small, poorly fitted or top-dose-only effect; inactive means flat fitted curve, though single readings scatter.

Test: qHTS for Inhibitors of human tyrosyl-DNA phosphodiesterase 1 (TDP1): qHTS in cells in absence of CPT; further: nearly all actives have a fitted effect of over 55% in size
Conditions: DT40 Tdp1-/- hTDP1 cells, no CPT, ATP luminescence, 48 h; activity change, negative = growth inhibition: at 46.2 µM (top of the series)
How it was run: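 Cells were dispensed at 400 per well, compounds added by pin tool, plates incubated ≥48 hr at 37 °C, then CellTiter-Glo added for 30 min at room temperature before luminescence reading. Line: DT40 Tdp1-/- complemented with hTDP1; camptothecin omitted.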
On the % scale 0 is the no-effect control and ±100 the full control effect; potency means the concentration at half of the fitted maximal effect.

| SMILES | activity change, negative = growth inhibition [%] | Potency |
| --- | --- | --- |
| C=CCN1C(=O)C(Cc2cccc(Cl)c2)S/C1=N/N=C/c1ccco1 (stereo unspecified) | -27.6 | – |
| CCOC(=O)N1CCN(C(=O)C2CC(c3ccc(F)cc3)=NO2)CC1 (stereo unspecified) | -2.5 | – |
| COC(=O)Cn1c2ccc(C)cc2c2nc(C)sc21 | -12.8 | – |
| Cc1cc(F)ccc1NC(=O)C(C)n1c2ccccc2c2nc(=O)cc(C)n21 (stereo unspecified) | -0.709 | – |
| CC(CCCc1ccccc1)NC(=O)c1nn(-c2ccc(Cl)cc2)nc1CO (stereo unspecified) | – | 20.6 µM (active) |
| Cc1nn2c(=O)cc(COC(=O)CNC(=O)c3ccc(F)cc3)nc2s1 | -4.36 | – |
| Cc1cc([N+](=O)[O-])c(N2CCC[C@@H]2C(=O)O)c([N+](=O)[O-])c1 | -16.3 | – |
| CC(C)c1ccc(Cc2nnc(NCCCO)[nH]c2=O)cc1 | -9.08 | – |
| Fc1ccc(CSc2nc(NCc3ccccc3)c3ccccc3n2)cc1 | – | 16.4 µM (active) |
| O=C1NC(c2ccccc2)CCC1(Cl)Cl (stereo unspecified) | -3.73 | – |
| CC(C)OC(=O)c1c(NC(=O)c2ccco2)sc2c1CCCC2 | 2.44 | – |
| Cc1noc(C)c1S(=O)(=O)NCCc1ccc(S(N)(=O)=O)cc1 | -8.65 | – |
| CN1CCN(c2ncncc2-c2ccc(C(=O)N(C)C)cc2)CC1 | 2.5 | – |
| CCN(CC(=O)NC1CCS(=O)(=O)C1)S(=O)(=O)c1ccccc1 (stereo unspecified) | 5.32 | – |
| Cc1cc(NC(C)C)n2c(nc3ccccc32)c1C#N | -24.2 | – |
| O=C(COC(=O)c1ccc(Cl)nc1)NCc1cccs1 | 2.89 | – |
| C=CCCN(Cc1ccccc1)S(=O)(=O)c1ccccc1Br | -24.9 | – |
| Oc1ccccc1-c1nc(/C=C/c2ccc(F)cc2)no1 | -29.4 | – |
| COc1ccc(NS(=O)(=O)c2ccc(NC(=S)NC(=O)CC(C)C)cc2)cc1 | – | 18.4 µM (active) |
| COc1cccc(NC(=O)CN(C)C(=O)Cc2ccc(Cl)cc2Cl)c1 | -1.62 | – |
| Cc1cc(C)cc(NC(=O)c2cccc(NC(=O)C3C4CC5OC(=O)C3C5C4)c2)c1 (stereo unspecified) | 0.379 | – |
| Cn1c(SCC(=O)c2ccccc2)ncc(C(=O)Nc2ccc(F)cc2)c1=O | -26.2 | – |
| CC(C)c1nc(CNC(=O)CC2C(=O)NCCN2Cc2ccoc2)cs1 (stereo unspecified) | -1.5 | – |
| COc1ccc(NC(=O)c2c(SC)nsc2SC)cc1 | -15.8 | – |
| O=C(CN1CCN(C(=O)c2ccco2)CC1)Nc1ccc(Cl)c(C(F)(F)F)c1 | – | 16.4 µM (active) |
| COC(=O)c1ccc2c(c1)S(=O)(=O)NC(=NCCCN1CCOCC1)S2 | -1.67 | – |

| SMILES | activity change, negative = growth inhibition [%] | Potency |
| --- | --- | --- |
| COc1ccc(CCn2c(=N)c(C(=O)NCC3CCCO3)cc3c(=O)n4cccc(C)c4nc32)cc1OC (stereo unspecified) | – | 0.517 µM (active) |
| C=CCN(C(=O)Nc1ccc2c(c1)nc(C)n2C)c1ccccc1 | -6.75 | – |
| Cc1cc(C)nc(NS(=O)(=O)c2ccc(NC(=O)c3cc(=O)c4ccc(C)c(C)c4o3)cc2)n1 | -12.7 | – |
| FC(F)(F)C1CCCN(c2nsc3ccccc23)C1 (stereo unspecified) | – | 2.59 µM (active) |
| Cc1cc(C)c(C#N)c(SCc2[nH]nc3c2C(c2ccccc2)C(C#N)=C(N)O3)n1 (stereo unspecified) | -2.46 | – |
| CCC(C)(C(=O)Nc1ccccc1C)N(C(=O)CNC(C)=O)c1ccc(C)cc1 (stereo unspecified) | -15.5 | – |
| CCOC(=O)c1cnc2[nH]c3ccccc3n2c1=O | -6.89 | – |
| COc1ccccc1CC1(C)C(=O)Nc2ccc(OC(F)(F)F)cc21 (stereo unspecified) | -55.2 | – |
| CCn1c(SCC(=O)NC2CC2)nnc1-c1ccccn1 | 15.7 | – |
| Cc1nc(C)c(-c2csc(NCCc3ccccc3)n2)s1 | – | 13 µM (active) |
| O=C(CSc1nc2c(cnn2-c2ccc(F)cc2)c(=O)[nH]1)N1CCCCCC1 | -16.2 | – |
| CC(=O)Nc1ccc(NC(=O)CN2C(=O)COc3ccc(S(=O)(=O)N4CCCCC4)cc32)cc1 | 8.59 | – |
| COc1ccccc1C(CNC(=O)c1cccc(NS(=O)(=O)c2ccc(Br)cc2)c1)N(C)C (stereo unspecified) | – | 18.4 µM (active) |
| CN(C(=O)CCN1C(=O)/C(=C/c2ccccc2F)SC1=S)C1CCS(=O)(=O)C1 (stereo unspecified) | – | 23.1 µM (active) |
| Cc1cccc2cc(C#N)c(N3CCCC3)nc12 | -7.84 | – |
| O=C1CCN(C(=S)NCCc2ccccc2)CC1 | 4.41 | – |
| CCN(CC)CCCN=C(N)N | 2.6 | – |
| CS(=O)(=O)c1ccc(-c2nnn(CC(=O)Nc3ccc4c(c3)OCCO4)n2)cc1 | -22.9 | – |
| N#CCc1c(C#N)c(N)nc(N2CCCC2)c1C#N | -12.4 | – |
| Clc1ccc(-c2ncc3ccccn23)c(Cl)c1 | -10.1 | – |
| COc1cccc(OC)c1C(=O)N1CCN(Cc2ccccc2F)CC1 | -18.9 | – |
| Cc1ccc(/C=N/NC(=O)Cn2ccc(C(F)(F)F)n2)o1 | -0.299 | – |
| O=c1cc(CCl)nc2scc(-c3ccccc3)n12 | – | 16.4 µM (active) |
| COc1cc(NS(=O)(=O)c2ccc3c(c2)OCC(C(=O)N2CCCC2)O3)cc(OC)c1 (stereo unspecified) | – | 20.6 µM (active) |
| Cc1cc(Nc2ccc(C(=O)N3CCCCC3)cc2)c2cccc(C)c2n1 | -23.9 | – |
